Screening data as filed in PubChem BioAssay.
NS1 inh – inhibitors of influenza NS1 protein function. Potency, µM (top dose mostly 46.1 µM), without a hit: top-dose activity, positive = more growth. hit rate 0.4% among 270,000; calls by dose curve; also: actives are rising curves; nearly all actives have a fitted effect of over 50% in size
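In this qHTS, NS1 from influenza A is expressed in budding yeast, where it slows growth. Cells are switched from glucose to 2% galactose medium (pH 6.0, -URA), treated with compound, and growth recovery is read at OD600.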
AMA1 RON2 block – disrupts binding of P. falciparum AMA1 to RON2. AlphaScreen AMA1-biotinylated RON2 peptide binding. AID 720542. hit rate 0.2% among 360,000. Potency, µM (highest dose often 58.2 µM), without a hit: at the top dose activity change, negative = inhibition, actives largely listed as inhibitors;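 also: 0% = vehicle wells and -100% = peptide control; nearly all actives have a fitted effect of over 45% in size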
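AMA1 (3D7) with his tag at 25 nM final met compounds first, then biotinylated RON2 peptide at 25 nM; detection used donor plus acceptor beads, 10 µg/mL apiece, read by AlphaScreen after 30 min at room temperature.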
Pf growth 48h – inhibits P. falciparum growth in the first generation, 48 h | P. falciparum luciferase growth in erythrocytes, 48 h | Potency, µM (top dose mostly 28.7 µM), for the others: at the highest dose activity change, negative = inhibition, actives largely listed as inhibitors | hit rate 5.9% among 310,000; also: % is scaled to controls: 0 for no effect and ±100 for the full control effect
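A one-generation exposure of luciferase-tagged malaria parasites in RPMI 1640/Albumax erythrocyte culture, 37 C and 5% CO2. Inhibition is inferred from decreased luminescence after adding detection reagent.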
Pf growth 96h – P. falciparum growth inhibition at 96 hours. hit rate 6.9% among 320,000. AID 504834. Potency, µM (top dose mostly 28.7 µM), inactives show at the top dose activity change, negative = inhibition, hits mostly inhibitors. P. falciparum luciferase reporter growth, 96 h; also: % is scaled to controls: 0 for no effect and ±100 for the full control effect
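Two-generation exposure (96 h) targets delayed-death phenotype. Reporter parasites carrying integrated firefly luciferase, in red cells at 2% hematocrit and 0.05% parasitemia final, kept at 37 C, 5% CO2; luminescence loss indicates inhibition.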
Sm TGR block – blocks Schistosoma mansoni thioredoxin glutathione reductase; Q962Y6; hit rate 3% among 360,000; Potency, µM (highest dose often 114 µM), for inactives: top-dose activity change, negative = inhibition, hits mostly inhibitors; purified TGR, DTNB reduction, TNB absorbance 405 nm; AID 485364; also: % is scaled to controls: 0 for no effect and ±100 for the full control effect; nearly all actives have a fitted effect of over 60% in size
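Kinetic colorimetric format: TGR-catalysed, NADPH-driven DTNB reduction monitored via TNB absorbance. Enzyme dispensed at 20 nM; compound exposure 15 min at room temperature before reaction start.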
Numbers without * were called inactive; u = inconclusive; x = not tested or not shown; [ ] = dose if it differs, or a comment. Hits are enriched below; roughly 11% of the tested compounds scored in any of these assays. Unless noted, calls follow the shape of the dose curve; as a rule, active = well fitted curve in the direction sought with a large enough effect; inconclusive = small, poorly fitted or top-dose-only effect, or another doubt; inactive = no such curve, though single readings can be large; an effect the other way counts as inactive or inconclusive. Potency is read from the fitted curve at half-maximal effect.

SMILES	NS1 inh	AMA1 RON2 block	Pf growth 48h	Pf growth 96h	Sm TGR block
CC(C)CNC(=O)CSc1n[nH]c(=O)n1CCc1ccccc1	14%	5%	1%	3%	5%
COC(=O)[C@@]1(C)[C@H]2C(=O)N(Cc3ccccc3)C(=O)[C@H]2[C@H]2CN=C(SCc3ccc(C)cc3)N21	x	-6%	x	x	x
O=C(O)C1CCN(Cc2ccccn2)CC1	6%	12%	-7%	15%	2%
CCc1cccc(C)c1NC(=O)C1CCN(c2nn3c(=O)cc(C)nc3s2)CC1	6%	8%	-11%	9.3µM*	2%
Cc1ccc2[nH]c(=O)c(CN(CCCO)S(=O)(=O)c3c(C)ccc4nsnc34)cc2c1	-15%	-1%	0%	5.9µM*	8%
Cc1ccc(NC(=O)CN2C(=O)CCc3cc(S(=O)(=O)N4CCCCC4)ccc32)cc1N(C)C	x	x	x	x	3%
Cc1ccc2c(=O)cc(C(=O)Nc3c(C(=O)c4ccc(F)cc4)oc4ccccc34)oc2c1C	x	x	x	x	12%
Cc1ccc2c(c1)-c1c(ssc1=S)C(C)(C)N2C(=O)c1ccco1	11%	-12%	0.93µM*	-6%	-5%
CC1CCCCC1NC(=O)C1CCN(S(=O)(=O)c2cccc3nonc23)CC1 (centres undefined)	-2%	-5%	14%	u	0%
COc1ccccc1NC(=O)CSc1nc2c(oc3ccccc32)c(=O)n1Cc1ccco1	x	x	x	x	3%
Cc1cc(-c2ccccc2)n(-c2cc(N/N=C/c3ccccc3O)ncn2)n1	u	56%	13µM*	-11%	2%
COc1ccc(OC)c(Nc2nc(-c3cccs3)cs2)c1	u	-16%	1%	x	-9%
FC(F)Sc1nc2ccccc2[nH]1	1%	32%	21%	28%	-4%
Cc1cccc(NC(=O)c2ccc(-n3cnc4cccnc43)cc2)c1C	x	x	x	x	5%
C[C@](N)(Cc1ccc(O)cc1)C(=O)O	-1%	x	1%	7%	x
CCOC(=O)c1c(C)n(-c2ccc(OC)cc2)c2ccc(O)c(CN(C)C)c12	6%	-5%	u	7.4µM*	-10%
CCOc1cc(CN2CCCCCC2)ccc1OC	6%	8%	-28%	113%	11%
O=C(CSc1ccsc1[N+](=O)[O-])NCc1ccccc1	x	-13%	124%	15µM*	u
Clc1ccc(CSc2nc3ccncc3[nH]2)cc1	-76%	-8%	x	4.7µM*	3%
O=C(NC(=S)NCc1cccnc1)c1cccc2ccccc12	1%	7%	-19%	u	x
O=C(CC1SC(N2CCCC2)=NC1=O)Nc1ccc(C(=O)N2CCN(c3cccc(Cl)c3)CC2)cc1 (centres undefined)	x	0%	8.3µM*	u	-21%
CCOc1ccc(NC(=O)C(CC)n2nc(C)c3c(C)n(-c4ccccc4)nc3c2=O)cc1 (centres undefined)	13%	16%	u	13µM*	1%
O=Cc1c(NCc2ccc(F)cc2)c2ccccc2[nH]c1=O	-17%	7%	-12%	10µM*	3%
O=C(CSCc1c(Cl)cccc1Cl)Nc1ccc2c(c1)OCCO2	-13%	-41%	49%	3.3µM*	-14%
CCn1nc(C(=O)Nc2ccccc2N2CCCC2)c2ccccc2c1=O	x	u	u	u	-3%
CCOC(=O)c1cc(-c2ccccc2)sc1NC(=O)C(C)N1C(=O)NC(C)(c2ccc(Cl)cc2)C1=O (centres undefined)	18%	-1%	x	9.3µM*	-6%
Cc1ccc(-c2cccc(NC(=O)C3C(C(=O)O)[C@@H]4C=C[C@H]3C4)c2)o1 (some centres undefined)	21%	-7%	0%	6%	20µM*
CCCCCCn1c(N(CC)CC)nc2c1c(=O)[nH]c(=O)n2C	-13%	0%	-30%	1.9µM*	0%
CC1=CC(=O)C(C(C)=Nc2cccc(Cl)c2)C(=O)O1 (centres undefined)	x	-4%	x	x	x
